# Measurements reported in PubChem BioAssay (NCATS).
# Results filed as inconclusive are left out. Where a call stands in place of a potency, no number is given. Some structures have more than one record in an assay (separate samples or runs), and their calls can disagree. Activity calls are given as the source filed them. Unless noted, calls follow the shape of the dose curve; as a rule, active = well fitted curve in the direction sought with a large enough effect; inconclusive = small, poorly fitted or top-dose-only effect, or another doubt; inactive = no such curve, though single readings can be large; an effect the other way counts as inactive or inconclusive.
# Legend:
# [1] = target: Thioredoxin reductase 1, cytoplasmic (Rattus norvegicus) (UniProt O89049); assay: qHTS Assay for Substrates of Mammalian Selenoprotein Thioredoxin Reductase 1 (TrxR1) (AID 488772);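 also: series mostly up to about 57 µM; a drop in NADPH fluorescence below the no-compound background marks a TrxR1 substrate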
# Outline: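 In this dual-purpose format, potential substrates are identified from the first fluorescence read after selenite addition, not from the 8-minute delta. Rat enzyme is preincubated with NADPH and then with compound at ~22 deg C.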
# [2] = target: Thioredoxin reductase 1, cytoplasmic (Rattus norvegicus) (UniProt O89049); assay: qHTS Assay for Inhibitors of Mammalian Selenoprotein Thioredoxin Reductase 1 (TrxR1) (AID 488773); details: Potency: inhibition;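 also: drop in NADPH fluorescence over an 8 min run after selenite addition; series mostly up to about 57 µM; nearly all actives have a fitted effect of over 40% in size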
# Outline: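 Inhibition is scored from the loss of NADPH fluorescence between first and last reads of an 8-min kinetic run. Selenite (400 uM) was the substrate, added after 15 min compound preincubation at room temperature.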
# [3] = target: Flap endonuclease 1 (Homo sapiens) (UniProt P39748); assay: qHTS Validation Assay for the Inhibitors of Human Flap endonuclease 1 (FEN1) (AID 488816); also: potency is read from the fitted curve at half-maximal effect
# Outline: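 Steps: add FEN1 (10 nM reagent) or buffer only; pin compounds; hold 15 min at room temperature; start with substrate, 50 nM final; read at 0 and 15 min; correct, normalize and fit a four-parameter Hill curve.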
# [4] = target: M-phase phosphoprotein 8 (Homo sapiens) (UniProt Q99549); assay: qHTS Validation Assay for Inhibitors for MPP8 Chromodomain Interactions with Methylated Histone Tails (AID 488949); also: nearly all actives have a fitted effect of over 55% in size; also: potency is read from the fitted curve at half-maximal effect
# Outline: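 Disruption of the preformed MPP8–trimethyl-H3K9 peptide complex (both 50 nM, 30 min, RT) is measured after 30 min compound exposure, using AlphaScreen proximity beads; aurintricarboxylic acid titration serves as plate control.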
# [5] = target: Methanococcus maripaludis chaperonin (MmCpn) (UniProt Q6LX38); assay: High-Throughput Screening for Modulators of Cytosolic Chaperonin Activity: MmCpn Primary Screen (AID 488978);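 also: 50 nM MmCpn enzyme hydrolysing 30 µM ATP at 37 °C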
# Outline: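 Measures ATPase turnover of the M. maripaludis chaperonin (50 nM final) against 30 uM ATP over 10 min at 37C, with compound added 5 min beforehand at room temperature. ADP is quantified by HTRF immunodetection.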
# [6] = target: Transient receptor potential cation channel subfamily V member 1 (Homo sapiens) (UniProt Q8NER1); assay: HTS Assay for Compounds that Act as Enhancers of the Vanilloid Receptor 1 (AID 488979)
# Outline: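 TRPV1-expressing cells loaded with Fluo-8 calcium dye; compounds added and calcium influx read kinetically for 3 min (agonist phase), then capsaicin at EC20 added and read 2 min more for enhancement. Fluorescence ex 480/em 520 nm.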
# [7] = target: Thyrotropin receptor (Homo sapiens) (UniProt P16473); assay: qHTS Assay for Antagonists of the Thyroid Stimulating Hormone Receptor (AID 488980); also: series mostly up to about 58 µM
# Outline: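 Cells expressing human TSHR (HEK293) are dispensed in HBSS/HEPES containing 70 uM RO 20-1724, compound is added, then TSH at EC80 (4 nM final). Antibody in lysis buffer follows, 30 minutes at room temperature before HTRF detection.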
# [8] = target: D(1A) dopamine receptor (Homo sapiens) (UniProt P21728); assay: HTS Assay for Allosteric Agonists of the Human D1 Dopamine Receptor: Primary Screen for Agonists (AID 488981)
# Outline: (§1)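 Tetracycline-induced HEK293 T-REx cells force-coupled to calcium signalling were incubated overnight at 30 C and dye-loaded at room temperature. Calcium flux over 180 s after compound addition flagged agonists; a further 180 s read after EC20 dopamine flagged potentiators.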
# [9] = target: D(1A) dopamine receptor (Homo sapiens) (UniProt P21728); assay: HTS Assay for Allosteric Agonists of the Human D1 Dopamine Receptor: Primary Screen for Potentiators (AID 488982)
# Outline: as §1
# [10] = target: D(1A) dopamine receptor (Homo sapiens) (UniProt P21728); assay: HTS Assay for Allosteric Agonists of the Human D1 Dopamine Receptor: Primary Screen for Antagonists (AID 488983);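 also: calcium flux response to an EC80 dopamine challenge measured with no-wash dye; nearly all actives have a fitted effect of over 65% in size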
# Outline: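 Calcium-flux read-out in inducible HEK293 T-REx cells expressing D1, dye-loaded 30–90 min at room temperature. Kinetic reads: 180 s after compound (agonist phase), then 180 s after an EC80 dopamine challenge.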
# [11] = Validation screen for small molecules that induce genotoxicity in human embryonic kidney (HEK293T) cells expressing luciferase-tagged ELG1 (AID 493106); also: potency is read from the fitted curve at half-maximal effect
# Outline: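 ELG1-luciferase reporter readout (ONE-Glo, 30 min, room temperature) after 16 hr compound treatment at 37 °C of HEK293T cells at 2,000 per well. Rising luminescence flags genotoxic stress.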
# [12] = target: Thyrotropin-releasing hormone receptor (Homo sapiens) (UniProt P34981); assay: qHTS for Small Molecule Agonists and Allosteric Enhancers of Human TRH Receptor: Validation Screen for Agonists (AID 493127;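 active = calcium activation more than 3 SD above the typical response in the agonist read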;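 also: intracellular calcium rise by fluo-8 fluorescence before TRH EC20 addition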); details: TRH receptor agonist cell assay; at 2 µM; stronger effect = higher value
# Outline: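 Compound-evoked intracellular calcium release in fluo-8-loaded TRHR cells, read kinetically on FDSS (Ex 480/Em 530, 1 s/cycle) after 23 nL pintool transfer. Agonist phase preceded 10 nM TRH EC20 addition.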
# [13] = target: ATP-dependent 6-phosphofructokinase (Trypanosoma brucei brucei) (UniProt O15648); assay: qHTS Assay to Find Inhibitors of T. brucei phosphofructokinase: hit validation (AID 492961);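 also: luminescence reports ADP formed as PFK phosphorylates fructose-6-phosphate with ATP; series mostly up to about 51 µM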
# Outline: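 Reaction: 0.1 M triethanolamine pH 8.0, 5 mM MgCl2, F6P 0.5 mM, ATP 0.1 mM, PFK 1.25 nM, 45 min RT. Read-out: ADP-Glo luminescence. Analysis: concentration-response fits, classed by r2 and efficacy.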
# [14] = Quantitative high throughput screen for delayed death inhibitors of the malarial parasite plastid, 96 hour incubation (AID 488745); also: series mostly up to about 29 µM; nearly all actives have a fitted effect of over 70% in size
# Outline: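 Decreased firefly luciferase luminescence indicates inhibited growth of reporter-integrated P. falciparum after two generations (96 h, 37 C, 5% CO2). Infected erythrocytes at 0.1% parasitemia, 2% hematocrit, in Albumax-supplemented RPMI 1640.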
# [15] = Quantitative high throughput screen for delayed death inhibitors of the malarial parasite plastid, 48 hour incubation (AID 488752); also: nearly all actives have a fitted effect of over 65% in size
# Outline: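 One-generation (48 h) growth assay: a decrease in luciferase signal from an integrated reporter in P. falciparum-infected red cells (0.1% parasitemia, 2% hematocrit) after compound exposure at 37 C indicates parasite inhibition.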
# [16] = target: Chromobox protein homolog 1 (Homo sapiens) (UniProt P83916); assay: qHTS Validation Assay for Inhibitors of HP1-beta Chromodomain Interactions with Methylated Histone Tails (AID 488953); also: nearly all actives have a fitted effect of over 50% in size; also: potency is read from the fitted curve at half-maximal effect
# Outline: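 AlphaScreen proximity signal from streptavidin donor and nickel chelate acceptor beads (final 10 ug/mL) after 30 min dark incubation. Compounds had 30 min at room temperature with preformed complex of 50 nM HP1-beta and 50 nM b-H3(1-18)K9me3 in PBS pH 7.4 with 0.01% Tween-20.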
# [17] = target: ATPase family AAA domain-containing protein 5 (Homo sapiens) (UniProt Q96QE3); assay: Validation screen for small molecules that inhibit ELG1-dependent DNA repair in human embryonic kidney (HEK293T) cells expressing luciferase-tagged ELG1 (AID 493107);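 also: series mostly up to about 46 µM; inhibitors lower the ELG1-luciferase luminescence signal; nearly all actives have a fitted effect of over 70% in size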
# Outline: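 Luciferase read-out, ONE-Glo, 30 min at room temperature, follows 16 h co-exposure at 37 C of compound and the DNA-damaging agent 5-fluorouridine. Cells: HEK293T with ELG1-luciferase fusion, 2,000 per well, DMSO as vehicle.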
# [18] = target: Beta-2 adrenergic receptor (Homo sapiens) (UniProt P07550); assay: qHTS validation assay of beta-arrestin-biased ligands of beta2-adrenergic receptor (AID 485366)
# Outline: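 qHTS, Tango cells, 1500 cells/well, DMEM + 1% FBS. Cpd 18 hr at 37 degrees C. Luciferin/ATP/CoA detection mix, 15 min RT, luminescence read. %Activity from corrected signal; CRC fit, curve class.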
# Sequence of D(1A) dopamine receptor (Homo sapiens) (P21728 whole entry, looked up): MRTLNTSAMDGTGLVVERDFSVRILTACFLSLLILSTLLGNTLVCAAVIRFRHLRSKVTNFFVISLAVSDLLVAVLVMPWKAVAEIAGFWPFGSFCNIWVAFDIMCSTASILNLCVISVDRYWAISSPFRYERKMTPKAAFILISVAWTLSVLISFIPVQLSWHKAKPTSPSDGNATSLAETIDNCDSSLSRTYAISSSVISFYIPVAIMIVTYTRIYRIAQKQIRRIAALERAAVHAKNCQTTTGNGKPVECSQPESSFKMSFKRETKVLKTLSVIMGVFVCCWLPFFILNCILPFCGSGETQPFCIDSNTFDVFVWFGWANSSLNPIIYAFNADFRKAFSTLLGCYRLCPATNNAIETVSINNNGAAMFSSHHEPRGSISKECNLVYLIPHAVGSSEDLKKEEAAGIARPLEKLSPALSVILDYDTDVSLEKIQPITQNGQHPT
# Sequence of Thioredoxin reductase 1, cytoplasmic (Rattus norvegicus) (O89049 whole entry, looked up): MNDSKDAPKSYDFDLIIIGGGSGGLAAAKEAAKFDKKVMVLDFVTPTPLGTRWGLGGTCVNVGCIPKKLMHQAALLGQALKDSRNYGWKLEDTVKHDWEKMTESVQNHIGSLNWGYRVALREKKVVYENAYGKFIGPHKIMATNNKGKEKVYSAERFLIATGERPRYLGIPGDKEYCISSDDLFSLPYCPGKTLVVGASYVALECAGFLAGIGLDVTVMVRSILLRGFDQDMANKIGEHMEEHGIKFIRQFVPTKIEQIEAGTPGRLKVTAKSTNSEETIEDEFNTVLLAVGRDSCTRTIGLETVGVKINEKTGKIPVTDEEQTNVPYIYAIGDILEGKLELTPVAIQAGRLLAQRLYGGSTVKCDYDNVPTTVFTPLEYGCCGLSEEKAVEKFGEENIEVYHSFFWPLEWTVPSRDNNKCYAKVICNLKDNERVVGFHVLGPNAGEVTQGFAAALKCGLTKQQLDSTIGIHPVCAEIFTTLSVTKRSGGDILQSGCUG
# Sequence of Chromobox protein homolog 1 (Homo sapiens) (P83916 whole entry, looked up): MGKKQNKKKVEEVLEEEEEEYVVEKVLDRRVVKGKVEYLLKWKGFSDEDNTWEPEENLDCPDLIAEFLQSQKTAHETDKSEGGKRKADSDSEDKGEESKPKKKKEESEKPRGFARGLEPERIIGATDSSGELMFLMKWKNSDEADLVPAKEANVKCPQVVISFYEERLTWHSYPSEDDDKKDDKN
# Sequence of Thyrotropin receptor (Homo sapiens) (P16473 whole entry, looked up): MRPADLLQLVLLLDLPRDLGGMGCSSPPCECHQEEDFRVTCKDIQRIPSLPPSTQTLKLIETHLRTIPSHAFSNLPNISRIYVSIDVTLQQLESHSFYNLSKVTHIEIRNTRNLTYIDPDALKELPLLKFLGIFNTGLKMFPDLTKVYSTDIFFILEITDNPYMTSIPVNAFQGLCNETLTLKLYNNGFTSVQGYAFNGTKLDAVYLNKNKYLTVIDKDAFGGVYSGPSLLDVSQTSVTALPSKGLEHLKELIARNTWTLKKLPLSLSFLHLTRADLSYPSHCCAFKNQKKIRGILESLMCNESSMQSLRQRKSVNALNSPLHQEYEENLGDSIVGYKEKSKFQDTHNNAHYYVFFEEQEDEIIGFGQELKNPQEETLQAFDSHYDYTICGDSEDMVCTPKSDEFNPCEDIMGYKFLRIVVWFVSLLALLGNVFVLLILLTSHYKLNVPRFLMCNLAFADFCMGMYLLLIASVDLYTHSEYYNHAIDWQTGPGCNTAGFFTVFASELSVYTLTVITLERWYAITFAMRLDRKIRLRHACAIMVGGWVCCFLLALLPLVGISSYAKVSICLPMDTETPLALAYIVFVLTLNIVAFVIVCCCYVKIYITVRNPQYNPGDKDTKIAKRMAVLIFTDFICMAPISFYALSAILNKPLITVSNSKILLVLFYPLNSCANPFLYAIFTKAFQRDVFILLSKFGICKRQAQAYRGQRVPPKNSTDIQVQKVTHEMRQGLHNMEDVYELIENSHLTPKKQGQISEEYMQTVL
# Sequence of ATP-dependent 6-phosphofructokinase (Trypanosoma brucei brucei) (O15648 whole entry, looked up): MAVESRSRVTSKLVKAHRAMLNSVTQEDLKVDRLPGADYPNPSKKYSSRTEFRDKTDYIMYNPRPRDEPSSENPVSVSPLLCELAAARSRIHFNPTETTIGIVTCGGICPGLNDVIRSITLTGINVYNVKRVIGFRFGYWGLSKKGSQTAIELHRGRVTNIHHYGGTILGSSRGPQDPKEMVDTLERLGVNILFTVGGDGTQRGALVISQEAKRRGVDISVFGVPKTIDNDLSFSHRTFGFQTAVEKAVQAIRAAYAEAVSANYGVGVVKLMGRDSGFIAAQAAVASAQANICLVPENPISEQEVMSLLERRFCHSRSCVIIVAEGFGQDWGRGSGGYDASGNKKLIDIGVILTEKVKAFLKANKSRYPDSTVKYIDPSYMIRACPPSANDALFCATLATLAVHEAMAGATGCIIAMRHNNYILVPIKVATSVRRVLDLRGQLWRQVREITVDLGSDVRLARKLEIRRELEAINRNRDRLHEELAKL
# Sequence of Thyrotropin-releasing hormone receptor (Homo sapiens) (P34981 whole entry, looked up): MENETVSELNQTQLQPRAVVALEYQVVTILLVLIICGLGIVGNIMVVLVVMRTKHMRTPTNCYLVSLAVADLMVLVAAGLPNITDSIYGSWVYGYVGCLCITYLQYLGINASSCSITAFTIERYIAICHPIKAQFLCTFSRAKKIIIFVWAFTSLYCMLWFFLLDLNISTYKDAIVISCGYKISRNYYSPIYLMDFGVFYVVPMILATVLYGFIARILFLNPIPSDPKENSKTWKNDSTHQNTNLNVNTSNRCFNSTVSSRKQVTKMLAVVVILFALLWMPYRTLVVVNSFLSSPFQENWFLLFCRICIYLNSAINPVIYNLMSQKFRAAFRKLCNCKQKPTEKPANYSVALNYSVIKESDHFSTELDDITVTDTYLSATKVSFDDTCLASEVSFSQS
# Sequence of Transient receptor potential cation channel subfamily V member 1 (Homo sapiens) (Q8NER1 whole entry, looked up): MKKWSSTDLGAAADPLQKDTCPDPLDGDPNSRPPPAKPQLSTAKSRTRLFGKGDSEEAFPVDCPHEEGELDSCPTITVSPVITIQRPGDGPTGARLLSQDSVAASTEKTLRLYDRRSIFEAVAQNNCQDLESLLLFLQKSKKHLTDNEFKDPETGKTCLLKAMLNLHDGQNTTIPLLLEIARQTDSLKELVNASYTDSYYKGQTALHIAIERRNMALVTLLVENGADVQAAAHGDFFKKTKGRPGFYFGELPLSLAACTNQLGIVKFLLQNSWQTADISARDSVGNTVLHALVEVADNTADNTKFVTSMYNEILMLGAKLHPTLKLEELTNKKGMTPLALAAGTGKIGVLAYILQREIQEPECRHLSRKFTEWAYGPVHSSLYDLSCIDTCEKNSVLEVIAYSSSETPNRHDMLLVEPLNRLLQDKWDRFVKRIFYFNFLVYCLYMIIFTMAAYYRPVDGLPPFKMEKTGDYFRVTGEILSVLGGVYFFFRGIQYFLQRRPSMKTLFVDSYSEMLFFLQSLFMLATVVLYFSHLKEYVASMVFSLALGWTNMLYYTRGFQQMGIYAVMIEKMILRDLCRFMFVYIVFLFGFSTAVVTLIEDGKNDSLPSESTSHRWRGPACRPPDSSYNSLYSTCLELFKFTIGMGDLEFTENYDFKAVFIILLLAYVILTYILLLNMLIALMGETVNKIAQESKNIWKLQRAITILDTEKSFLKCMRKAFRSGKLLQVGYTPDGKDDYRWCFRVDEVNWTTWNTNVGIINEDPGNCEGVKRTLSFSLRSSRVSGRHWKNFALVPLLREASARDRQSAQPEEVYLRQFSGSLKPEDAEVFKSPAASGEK
# Sequence of Flap endonuclease 1 (Homo sapiens) (P39748 whole entry, looked up): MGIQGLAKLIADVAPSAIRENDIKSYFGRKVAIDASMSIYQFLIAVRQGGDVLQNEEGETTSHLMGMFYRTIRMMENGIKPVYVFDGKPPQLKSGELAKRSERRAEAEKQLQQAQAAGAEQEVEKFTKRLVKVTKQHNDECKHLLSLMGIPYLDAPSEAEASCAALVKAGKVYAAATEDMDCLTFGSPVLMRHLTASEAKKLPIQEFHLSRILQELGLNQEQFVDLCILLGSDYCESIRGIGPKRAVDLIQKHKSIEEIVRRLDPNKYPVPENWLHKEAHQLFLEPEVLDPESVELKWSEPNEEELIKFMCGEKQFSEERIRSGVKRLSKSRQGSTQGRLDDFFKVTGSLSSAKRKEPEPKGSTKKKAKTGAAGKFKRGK
# Sequence of M-phase phosphoprotein 8 (Homo sapiens) (Q99549 whole entry, looked up): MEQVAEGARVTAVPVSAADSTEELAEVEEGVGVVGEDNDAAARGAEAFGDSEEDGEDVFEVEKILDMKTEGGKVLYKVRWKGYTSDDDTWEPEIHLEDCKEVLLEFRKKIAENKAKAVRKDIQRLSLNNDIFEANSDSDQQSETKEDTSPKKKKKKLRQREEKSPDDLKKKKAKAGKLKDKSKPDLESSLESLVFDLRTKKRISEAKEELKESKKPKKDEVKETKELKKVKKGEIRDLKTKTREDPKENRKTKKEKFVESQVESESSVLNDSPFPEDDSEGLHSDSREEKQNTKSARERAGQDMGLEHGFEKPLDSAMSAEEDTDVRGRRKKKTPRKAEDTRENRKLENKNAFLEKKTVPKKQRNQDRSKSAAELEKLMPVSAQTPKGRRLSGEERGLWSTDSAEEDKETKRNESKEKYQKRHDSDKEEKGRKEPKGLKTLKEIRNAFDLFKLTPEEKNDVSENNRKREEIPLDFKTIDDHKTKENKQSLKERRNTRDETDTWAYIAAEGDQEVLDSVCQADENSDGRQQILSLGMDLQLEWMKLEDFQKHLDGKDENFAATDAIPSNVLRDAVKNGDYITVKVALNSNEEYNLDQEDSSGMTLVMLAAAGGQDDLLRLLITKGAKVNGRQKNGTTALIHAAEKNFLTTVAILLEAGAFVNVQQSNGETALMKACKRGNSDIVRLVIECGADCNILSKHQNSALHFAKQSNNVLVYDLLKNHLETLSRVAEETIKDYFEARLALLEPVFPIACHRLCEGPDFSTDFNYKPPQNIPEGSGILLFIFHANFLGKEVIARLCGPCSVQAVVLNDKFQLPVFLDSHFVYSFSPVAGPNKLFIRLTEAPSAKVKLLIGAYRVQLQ
smiles,measurement,setting,value
Cc1cccc(C#Cc2ccccc2)n1,outcome,[1],inactive
same,Potency,[2],inactive
same,Potency,[3],inactive
same,Potency,[4],inactive
same,outcome,[5],inactive
same,outcome,[6],inactive
same,outcome,[7],inactive
same,outcome,[8],inactive
same,Potency,[9],inactive
same,Potency,[10],inactive
same,Potency,[11],8.2 µM (active)
same,activation,[12],-5.31% (inactive)
COc1cc(OC)c(C(=O)CCCN2CCCC2)c(OC)c1,outcome,[13],inactive
CN(c1nccc(=O)[nH]1)C1CCN(c2nc3ccccc3n2Cc2ccc(F)cc2)CC1,outcome,[13],inactive
Nc1cccc2c1CN(C1CCC(=O)NC1=O)C2=O (centres undefined),outcome,[13],inactive
COc1ccc2cc([C@H](C)C(=O)O)ccc2c1,Potency,[14],inactive
same,Potency,[15],inactive
same,outcome,[1],inactive
same,Potency,[2],inactive
same,Potency,[3],inactive
same,Potency,[16],0.006 µM (active)
same,outcome,[5],inactive
same,outcome,[6],inactive
same,outcome,[7],inactive
same,outcome,[8],inactive
same,Potency,[9],inactive
same,Potency,[10],inactive
same,outcome,[13],inactive
same,Potency,[11],inactive
same,outcome,[17],inactive
O=C(NCCO[N+](=O)[O-])c1cccnc1,outcome,[13],inactive
CCCCN(CCCC)CCC(O)c1cc2c(Cl)cc(Cl)cc2c2cc(C(F)(F)F)ccc12 (centres undefined),outcome,[13],inactive
Cc1cc2c(s1)Nc1ccccc1N=C2N1CCN(C)CC1,outcome,[13],inactive
Cc1cccc(C)c1OCC(=O)N[C@@H](Cc1ccccc1)[C@@H](O)C[C@H](Cc1ccccc1)NC(=O)[C@H](C(C)C)N1CCCNC1=O,outcome,[13],inactive
CNC[C@H](O)c1ccc(O)c(O)c1,Potency,[14],inactive
same,Potency,[15],inactive
same,outcome,[1],inactive
same,Potency,[3],10.6 µM (active)
same,Potency,[4],inactive
same,Potency,[16],inactive
same,outcome,[5],inactive
same,outcome,[6],inactive
same,outcome,[7],inactive
same,Potency,[9],inactive
same,outcome,[13],inactive
same,Potency,[11],inactive
same,outcome,[17],inactive
same,activation,[12],0.875% (inactive)
Oc1ccc(OCc2ccccc2)cc1,outcome,[13],inactive
CCC(C)(Oc1ccc(C2(c3ccc(OC(C)(CC)C(=O)O)cc3)CCCCC2)cc1)C(=O)O (centres undefined),outcome,[13],inactive
N=C(N)c1ccc2cc(OC(=O)c3ccc(N=C(N)N)cc3)ccc2c1,outcome,[13],inactive
Cc1c(C(=O)NN2CCCCC2)nn(-c2ccc(Cl)cc2Cl)c1-c1ccc(Cl)cc1,outcome,[13],inactive
C=CCc1cc(OC)c(O)c(C(=O)NCCO)c1,outcome,[13],inactive
CCC[C@@H]1C[C@@H](C(=O)N[C@@H]([C@H]2O[C@H](SC)[C@H](O)[C@@H](O)[C@H]2O)[C@@H](C)O)N(C)C1,outcome,[13],inactive
Cc1ncc([N+](=O)[O-])n1CC(C)O (centres undefined),outcome,[13],inactive
Cc1ccc(NC(=O)c2ccc(CN3CCN(C)CC3)cc2)cc1Nc1nccc(-c2cccnc2)n1,outcome,[13],inactive
CCCCCCCCCCCCCCCCCCCCCCO,outcome,[13],inactive
C[Se]CCC(N)C(=O)O (centres undefined),outcome,[13],inactive
Cc1nc(Nc2ncc(C(=O)Nc3c(C)cccc3Cl)s2)cc(N2CCN(CCO)CC2)n1,outcome,[13],inactive
COCCCOc1ccnc(CS(=O)c2nc3ccccc3[nH]2)c1C (centres undefined),outcome,[13],inactive
N[C@@H](Cc1cc(I)c(Oc2cc(I)c(O)c(I)c2)c(I)c1)C(=O)O,outcome,[13],inactive
Cc1nc2n(c(=O)c1CCN1CCC(c3noc4cc(F)ccc34)CC1)CCCC2,Potency,[14],inactive
same,Potency,[15],inactive
same,Potency,[4],inactive
same,outcome,[6],inactive
same,outcome,[7],inactive
same,activation,[12],0.938% (inactive)
Cc1cc(=O)oc2cc(O)ccc12,outcome,[13],inactive
C[C@]12CCC(=O)C=C1CC[C@@H]1[C@H]2[C@@H](O)C[C@@]2(C)[C@H]1CC[C@]2(O)C(=O)CO,outcome,[13],inactive
CCCCc1ccc2nc(NC(=O)OC)[nH]c2c1,outcome,[13],inactive
CCN(CC)C(=S)SSC(=S)N(CC)CC,outcome,[18],inactive
same,outcome,[1],inactive
same,Potency,[3],inactive
same,Potency,[4],10 µM (active) and inactive
same,Potency,[16],28.2 µM (active)
same,outcome,[5],inactive
same,outcome,[7],inactive
same,Potency,[11],18.3 µM (active)
same,activation,[12],4% (inactive)
